Measurements from PubChem BioAssay.
The source made the active and inactive calls.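 The calls were made as follows, unless noted: active = inhibition at or above 50% at 10 µM; inactive = inhibition below 50%.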

Tests used:
[1] = inhibitors of TNFa-induced NFkB p65 translocation, primary screen, imaging, HUVEC, MLSMR starter and 10KST1 sets (AID 438;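 active = inhibition above 20% together with a positive visual image hit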;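 also: compound added about 3h40 before a 20 min TNFalpha stimulation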;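 as to inhibition: signal is the nuclear over cytoplasmic p65 intensity ratio per well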); conditions: HUVEC TNFa-induced p65 nuclear translocation; cell count: measured here: nuclei count (cytotoxicity indicator), at 2.08 µM; inhibition: at 2 µM, stronger effect = higher value, 0% TNFa-plus-vehicle, 100% no-TNFa wells
[2] = inhibitors of mutant huntingtin aggregation, primary screen, imaging, exon1htt(103Q)mCFP cells, high-content imaging (AID 483;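 active = visual image review flags a hit and inhibition of aggregation exceeds 20%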;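 also: compound exposure lasted 3 days before fixation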;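 as to nuclei count: percent of the per-plate median nuclei count of sample wells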); conditions: exon1htt(103Q)mCFP cell line, aggregate imaging, at 2 µM; inhibition of aggregation: stronger effect = higher value; nuclei count: measured here: cell count, toxicity
[3] = inhibitors of E-selectin induction by TNFa, primary screen, imaging, HUVEC, immunofluorescence, MLSMR starter and 10KST1 sets (AID 487;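 active = visually confirmed hit in the image check and inhibition above 20%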;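 as to inhibition: signal is fraction of cell area covered by stained E-selectin grains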;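 as to nuclei count: 100% = median nuclei count of all wells on the same plate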); conditions: HUVEC TNFalpha-induced E-selectin immunofluorescence imaging, at 2 µM; inhibition: stronger effect = higher value; nuclei count: measured here: cell number, toxicity
[4] = biological target: Voltage-gated potassium channel subunit beta-2 (Rattus norvegicus) (UniProt P62483); test: KvBeta enzyme negative modulators, primary screen, biochemical, NADPH fluorescence (AID 622;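 active = fluorescence slope higher than the sample average by over 3 SD, cut at about -0.22 in these data, passing the limit was not always enough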;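 also: slope of raw intensity against log time taken from 70 to 1610 s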); conditions: recombinant KvBeta, 4-cyanobenzaldehyde reduction, at 10 µM, stronger effect = higher value
Voltage-gated potassium channel subunit beta-2 (Rattus norvegicus), sequence (P62483 whole entry, looked up): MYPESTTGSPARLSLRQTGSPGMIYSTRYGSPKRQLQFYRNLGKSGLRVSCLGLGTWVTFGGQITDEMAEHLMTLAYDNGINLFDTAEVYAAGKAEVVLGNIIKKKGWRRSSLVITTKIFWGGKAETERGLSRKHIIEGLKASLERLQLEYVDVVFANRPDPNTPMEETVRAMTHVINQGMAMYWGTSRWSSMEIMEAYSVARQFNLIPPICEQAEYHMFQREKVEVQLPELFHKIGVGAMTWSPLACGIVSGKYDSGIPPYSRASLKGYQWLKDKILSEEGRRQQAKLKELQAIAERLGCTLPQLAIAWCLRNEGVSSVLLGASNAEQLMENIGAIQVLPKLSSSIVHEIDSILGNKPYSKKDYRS

[5] = biological target: Voltage-gated potassium channel subunit beta-2 (Rattus norvegicus) (UniProt P62483); test: KvBeta positive modulators, primary screen, biochemical, NADPH fluorescence (AID 623;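 active = NADPH fluorescence slope more negative than the mean of all samples by about 3 SD, 99.7% confidence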;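 also: fluorescence intensity change per second fitted from 20 to 320 s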); conditions: Recombinant KvBeta, NADPH fluorescence decrease slope, 10 min; at 10 µM; stronger effect = lower value
[6] = biological target: Alpha-2C adrenergic receptor (Homo sapiens) (UniProt P18825); test: modulators of alpha2C/GIRK thallium flux, primary screen, cell-based, HEK293 alpha2C/GIRK1/2 (AID 624;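 active = fluorescence slope after compound addition differing from the mean of all screened samples at 99.7% confidence, in either direction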;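 also: slope of fluorescence ratio to pre-addition baseline per second over 15 to 24 s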); conditions: thallium flux BTC fluorescence, at 10 µM, actives lie on both sides
Alpha-2C adrenergic receptor (Homo sapiens), sequence (P18825 whole entry, looked up): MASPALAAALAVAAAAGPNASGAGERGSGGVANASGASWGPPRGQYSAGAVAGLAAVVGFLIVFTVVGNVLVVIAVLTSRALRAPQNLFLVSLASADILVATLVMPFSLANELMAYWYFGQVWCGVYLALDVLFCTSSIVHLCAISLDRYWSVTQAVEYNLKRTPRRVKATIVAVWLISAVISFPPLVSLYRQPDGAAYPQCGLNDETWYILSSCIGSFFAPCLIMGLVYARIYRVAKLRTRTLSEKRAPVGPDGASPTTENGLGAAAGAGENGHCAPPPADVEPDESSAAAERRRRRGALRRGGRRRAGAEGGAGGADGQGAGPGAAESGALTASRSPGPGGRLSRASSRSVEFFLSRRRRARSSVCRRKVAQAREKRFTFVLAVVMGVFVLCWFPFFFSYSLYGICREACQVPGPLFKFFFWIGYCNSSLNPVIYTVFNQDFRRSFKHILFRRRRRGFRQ

[7] = inhibitors of Sendai virus-induced IRF3 signaling, primary screen, TLR/RLR signaling modifier project, cell-based, Sendai virus stimulus, luciferase, 10K MLSCN set (AID 602276); conditions: HEK293 RL24 IRF3 luciferase reporter, at 10 µM, stronger effect = higher value;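 also: firefly luciferase from ISG56 promoter only with Renilla not read in this screen; 0% = Sendai virus plus DMSO and 100% = medium plus DMSO without virus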
[8] = inhibitors of poly I:C-induced TLR3 signaling, primary screen, cell-based, poly I:C stimulus, luciferase, 10K MLSCN set (AID 602277;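 active = inhibition of the reporter signal at or above 50%; inactive = inhibition below 50%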); conditions: HEK293-TLR3 RL24 IRF3 luciferase reporter, at 10 µM, stronger effect = higher value

Structure (SMILES)	cell count [1]	inhibition [1]	inhibition of aggregation [2]	nuclei count [2] [%]	inhibition [3]	nuclei count [3] [%]	fluorescence slope [4]	NADPH fluorescence slope [5]	slope [6]	inhibition [7]	inhibition [8]
CCOc1cc(S(=O)(=O)N2CCC(Cc3ccccc3)CC2)c(OCC)cc1-n1cnnn1	517	1.9% (inactive)	-5.6% (inactive)	103	-119% (inactive)	178	-0.613 (inactive)	9.5e-06 (inactive)	0.0103 (inactive)	-0.144% (inactive)	10.4% (inactive)
O=C(c1cc2n(n1)C(C(F)(F)F)CC(c1ccc(Cl)cc1)N2)N1CCCC1 (stereo not drawn)	259	-5.8% (inactive)	-22.3% (inactive)	112	-9.7% (inactive)	102	-0.322 (inactive)	4.7e-06 (inactive)	0.00413 (inactive)	14.3% (inactive)	16.5% (inactive)
Cc1cccc(N2C(=O)CC(Sc3nc(C)c4c(n3)CCCC4)C2=O)c1 (stereo not drawn)	603	3.4% (inactive)	-4.5% (inactive)	105	2% (inactive)	104	-0.592 (inactive)	-2.5e-05 (inactive)	0.00308 (inactive)	-11.6% (inactive)	-8.43% (inactive)
Cc1nnc(SCCn2c(Br)nc3c2c(=O)n(C)c(=O)n3C)s1	410	3.8% (inactive)	2% (inactive)	101	-12% (inactive)	109	-0.374 (inactive)	-1.8e-05 (inactive)	0.00518 (inactive)	-7.02% (inactive)	-0.072% (inactive)
O=C(O)CCC(=O)c1c[nH]c2ccccc12	458	0.5% (inactive)	20% (inactive)	103	-43.2% (inactive)	105	-0.457 (inactive)	9.9e-05 (inactive)	0.00973 (inactive)	-16.3% (inactive)	8.52% (inactive)
O=C1CN(Cc2ccccc2)C(=NCc2ccco2)S1	446	3.4% (inactive)	-5.3% (inactive)	99.8	13.6% (inactive)	97.4	-0.451 (inactive)	-2.2e-05 (inactive)	0.00487 (inactive)	8.96% (inactive)	30.9% (inactive)
CNC(=O)c1ccsc1NC(=O)c1ccccc1	512	4.7% (inactive)	12.3% (inactive)	91.6	7.3% (inactive)	88.8	-0.413 (inactive)	-1.9e-05 (inactive)	0.00587 (inactive)	-11.3% (inactive)	-28.3% (inactive)
Cc1cc(C)n2cc(CSc3nnnn3C)nc2n1	532	-36.9% (inactive)	9.5% (inactive)	106	36.6% (inactive)	65.8	-0.256 (inactive)	-4.3e-06 (inactive)	0.00505 (inactive)	15.1% (inactive)	19.7% (inactive)
Cc1occc1-c1nnc(SCC(=O)N2CCc3ccccc32)o1	679	-1.9% (inactive)	2.9% (inactive)	73.2	-7.2% (inactive)	106	-0.478 (inactive)	2.9e-05 (inactive)	0.00881 (inactive)	5.8% (inactive)	5.93% (inactive)
CCn1c(SCC(=O)Nc2ccc(Cl)cc2)nnc1C1CC1	811	1.7% (inactive)	12.1% (inactive)	127	-54.5% (inactive)	97.1	-0.608 (inactive)	-1.6e-05 (inactive)	0.00675 (inactive)	4.41% (inactive)	17.1% (inactive)
Cc1cccc(N2CCN(C(=O)Cn3nc(Cc4ccncc4)c4ccccc4c3=O)CC2)c1C	895	-5.5% (inactive)	14.3% (inactive)	103	-72% (inactive)	118	-0.563 (inactive)	-4.2e-05 (inactive)	0.00577 (inactive)	4.52% (inactive)	5.5% (inactive)
Cc1ccc2[nH]cc(C(=O)CN3CCC4(CC3)OCCO4)c2c1	355	2% (inactive)	14.9% (inactive)	88	-18.9% (inactive)	122	-0.619 (inactive)	-9.1e-06 (inactive)	0.00468 (inactive)	4.24% (inactive)	7.68% (inactive)
Cc1cc(C)cc(NC(=O)CCNS(=O)(=O)c2ccc3c(c2)oc(=O)n3C)c1	755	-14.1% (inactive)	-14.6% (inactive)	120	-79.9% (inactive)	100	-0.601 (inactive)	-3.2e-05 (inactive)	0.00584 (inactive)	20.7% (inactive)	22.7% (inactive)
Oc1ccc2cccnc2c1	719	-12.9% (inactive)	-15.8% (inactive)	100	-44.3% (inactive)	118	-0.12 (active)	2.2e-05 (inactive)	0.00432 (inactive)	-2.36% (inactive)	0.747% (inactive)
COc1ccc(OC)c(-c2nnc(SCC(=O)NC3CCCCC3)o2)c1	738	2.1% (inactive)	13.9% (inactive)	97.8	-24.5% (inactive)	114	-0.574 (inactive)	-1.4e-05 (inactive)	0.00689 (inactive)	-17.4% (inactive)	0.755% (inactive)
Cc1nnc2c3ccccc3c(-c3ccccc3)nn12	481	-4.4% (inactive)	-5.8% (inactive)	92.4	-3.3% (inactive)	108	-0.301 (inactive)	-4.7e-05 (inactive)	0.00584 (inactive)	68% (active)	61.1% (active)
CCCCCc1c(O)nc(SCC(=O)NCC2CCCO2)[nH]c1=O (stereo not drawn)	579	7.7% (inactive)	-2.5% (inactive)	108	-51.3% (inactive)	111	-0.417 (inactive)	3.1e-05 (inactive)	0.00681 (inactive)	3.21% (inactive)	1.9% (inactive)
Nn1c(SCC(=O)Nc2ccc3c(c2)OCO3)nnc1C1CC1	363	4.8% (inactive)	0.8% (inactive)	100	-16% (inactive)	111	-0.574 (inactive)	-5.7e-05 (inactive)	0.00672 (inactive)	4.52% (inactive)	17.1% (inactive)
O=C(c1ccc(-c2ccccc2)cc1)N1CCN(c2ncccn2)CC1	332	-21.2% (inactive)	11.5% (inactive)	76	-38.6% (inactive)	85.3	-0.429 (inactive)	-2.4e-06 (inactive)	0.00541 (inactive)	2.14% (inactive)	28.8% (inactive)
Cc1cc(C(=O)OCC(=O)N2c3ccccc3CC2C)c(C)o1 (stereo not drawn)	733	-9.6% (inactive)	3.2% (inactive)	85.1	-49.5% (inactive)	111	-0.425 (inactive)	2.6e-05 (inactive)	0.00532 (inactive)	-14.2% (inactive)	-2.49% (inactive)
CCOc1cc(NC(=O)c2ccco2)c(OCC)cc1NC(=O)CCC(=O)NCc1cccnc1	600	4.9% (inactive)	2.6% (inactive)	97.7	16% (inactive)	90.3	-0.358 (inactive)	1.7e-05 (inactive)	0.00315 (inactive)	9.41% (inactive)	23.3% (inactive)
CCOC(=O)Cn1c(CN2CCN(c3cccc(Cl)c3)CC2)nc2c1c(=O)[nH]c(=O)n2C	669	0% (inactive)	-3.2% (inactive)	111	6.7% (inactive)	120	-0.583 (inactive)	-1.7e-05 (inactive)	0.00641 (inactive)	16.4% (inactive)	32.5% (inactive)
CCOC(=O)CC1=C(C(=O)OCC)C(c2ccc(C)o2)C(C#N)=C(N)O1 (stereo not drawn)	339	-16.4% (inactive)	15.3% (inactive)	91.9	-46.5% (inactive)	94.7	-0.625 (inactive)	3.1e-06 (inactive)	0.00603 (inactive)	3.2% (inactive)	8.99% (inactive)
O=C(Nc1ccccc1C(=O)N1CCOCC1)C1CCC(=O)N1C1CCCC1 (stereo not drawn)	229	14.7% (inactive)	8.7% (inactive)	79.1	-48.2% (inactive)	110	-0.425 (inactive)	-4.5e-05 (inactive)	0.00481 (inactive)	4.86% (inactive)	7.23% (inactive)
CCN1CCN(S(=O)(=O)Cc2ccccc2)CC1	426	-2.4% (inactive)	23.9% (inactive)	32.2	-78.4% (inactive)	106	-0.607 (inactive)	-2.9e-05 (inactive)	0.00543 (inactive)	-13.3% (inactive)	-9.78% (inactive)
CCN(CC)CCOC(=O)c1ccc(NC(=O)COc2cc(=O)n(CC)c3ccccc23)cc1	386	6.7% (inactive)	-6.9% (inactive)	108	-26.7% (inactive)	117	-0.514 (inactive)	4.9e-05 (inactive)	0.00772 (inactive)	-1.28% (inactive)	-7.01% (inactive)
CCOc1cc(/C=N/n2cnnc2)cc(Br)c1O	819	4.2% (inactive)	-15.3% (inactive)	100	-30.9% (inactive)	124	-0.381 (inactive)	-4.4e-06 (inactive)	0.00481 (inactive)	13.1% (inactive)	7.19% (inactive)
Cc1ccc(-c2nnn(CC(=O)N(Cc3cccs3)C(C(=O)NC(C)(C)C)c3ccc(C)o3)n2)o1 (stereo not drawn)	675	-4% (inactive)	-2.3% (inactive)	136	-20.1% (inactive)	137	-0.361 (inactive)	-2.9e-05 (inactive)	0.00454 (inactive)	16.3% (inactive)	20.6% (inactive)
